# Reference: PubChem BioAssay AID651871 (Sanford-Burnham Center for Chemical Genomics, 2012)
# Where “and” joins values, the source holds several entries; their conditions need not be identical. Identical values can stand only once.
# Tested on: H9c2
# Experiment: protection of cardiomyocytes from stress damage, SAR follow-up, cell-based, panel, H9c2 and HL-1, ATP luminescence, set 2 (AID 651871);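 further: cells exposed to stressor for 2 h before ATP readout; reference of the scale not given here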
# Conditions: H9c2/HL-1 cardiomyocytes, H2O2 oxidative stress; with H2O2, run 4, at 79 µM (top of the series)
row,Structure (SMILES),activity (protection/inhibition)
1,COc1cc(-c2cc(C(=O)Nc3cccc(C(=O)NCc4ccccc4)c3)c3ccccc3n2)cc(OC)c1OC,87.2%
2,COc1ccc2nc(-c3cc(OC)c(OC)c(OC)c3)cc(C(=O)NCC(=O)Nc3ccc(C(C)=O)cc3)c2c1,86.1% and 56.6%
3,CCOC(=O)c1cccc(NC(=O)CNC(=O)c2cc(-c3cc(OC)c(OC)c(OC)c3)nc3ccccc23)c1,115%
4,COc1ccc2c(c1OC)C(=O)N1c3ccccc3C(=O)N(Cc3cccc(Cl)c3Cl)C21 (centres undefined),52.4% and 40.9%
